This passage reports Percent Effect results from ChEMBL document CHEMBL3988442, “University of Dundee, Small-Polar-MMV Screening Library” (2021).

Molecules are shown by their SMILES. For some assays here: Results with a measured potency or affinity are listed apart.

Common to all, as to design: scale not given: direction of the effect not stated beside the values
For assay [1], the target named is Protein translocase subunit SecA (Escherichia coli (strain K12)) (UniProt P10408). In words: Assay to Identify E. coli SecA ATPase Inhibitors. It counts as functional. The conditions noted are these: 30 µM.
For assay [2], the target named is T1, Ubiquitin-activating enzyme e1, putative (Leishmania donovani (strain BPK282A1)) (UniProt E9BSI1).
T1 sequence (whole entry): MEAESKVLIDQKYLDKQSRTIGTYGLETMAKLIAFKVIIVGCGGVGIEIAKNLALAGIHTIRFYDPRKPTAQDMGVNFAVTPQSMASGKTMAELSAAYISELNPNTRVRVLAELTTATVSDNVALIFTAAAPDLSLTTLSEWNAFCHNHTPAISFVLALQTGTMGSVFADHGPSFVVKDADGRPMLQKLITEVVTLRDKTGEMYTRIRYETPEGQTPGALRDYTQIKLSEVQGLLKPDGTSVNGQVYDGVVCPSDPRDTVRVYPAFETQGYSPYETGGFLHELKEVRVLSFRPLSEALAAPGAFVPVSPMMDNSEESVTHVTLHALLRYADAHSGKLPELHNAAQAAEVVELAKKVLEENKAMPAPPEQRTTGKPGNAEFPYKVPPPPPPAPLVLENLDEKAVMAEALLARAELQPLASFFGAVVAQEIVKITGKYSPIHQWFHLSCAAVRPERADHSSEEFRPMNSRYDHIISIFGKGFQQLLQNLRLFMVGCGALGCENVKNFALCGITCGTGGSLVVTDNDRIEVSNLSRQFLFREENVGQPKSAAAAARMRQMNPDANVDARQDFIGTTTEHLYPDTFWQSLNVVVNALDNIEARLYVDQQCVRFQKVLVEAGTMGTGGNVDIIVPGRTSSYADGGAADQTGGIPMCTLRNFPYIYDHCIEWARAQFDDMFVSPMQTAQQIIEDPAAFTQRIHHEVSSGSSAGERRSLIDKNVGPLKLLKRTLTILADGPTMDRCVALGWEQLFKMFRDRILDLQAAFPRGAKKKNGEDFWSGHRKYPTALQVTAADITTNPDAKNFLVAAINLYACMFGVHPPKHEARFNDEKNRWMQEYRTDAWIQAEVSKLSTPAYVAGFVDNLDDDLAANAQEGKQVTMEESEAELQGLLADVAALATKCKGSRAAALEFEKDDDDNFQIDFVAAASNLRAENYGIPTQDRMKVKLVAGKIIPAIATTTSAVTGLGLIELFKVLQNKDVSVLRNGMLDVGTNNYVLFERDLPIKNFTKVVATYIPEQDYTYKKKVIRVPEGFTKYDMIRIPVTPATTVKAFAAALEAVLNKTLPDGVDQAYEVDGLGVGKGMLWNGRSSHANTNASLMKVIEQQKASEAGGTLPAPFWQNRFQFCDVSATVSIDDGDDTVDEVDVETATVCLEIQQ
Kind of assay: Leishmania donovani Ubiquitin Activating Enzyme (LdE1). It counts as functional. The settings on record: 30 µM.

Assay [3] addresses AMP-activated protein kinase, AMPK (Homo sapiens) (UniProt P54646+O43741+P54619+Q9UGJ0+Q9Y478+Q13131+Q9UGI9). In words: AMP-dependent Kinase enzyme assay. An in vitro enzyme assay that detects ADP turnover that is directly proportional to AMPK activity. This uses naive AMPK that is activated during the assay with MK-8722. It counts as functional. The settings on record: 30 µM.

The target in assay [4] is Sialic acid-binding Ig-like lectin 9 (Homo sapiens) (UniProt Q9Y336). In words: Hs-Siglec9 ALPHAscreen SOP 20170721. The conditions noted are these: 10 µM. In general terms: Alpha assays give light when donor and acceptor beads are brought close together.
Assay [5] relates to Trypanosoma cruzi. Kind of assay: Trypanosoma cruzi phosphomannomutase and mannose-1-phosphate guanylyltransferase assay. In kind it is functional. The settings on record: 10 µM.
Assay [6] addresses T2, Arginase-2, mitochondrial (Homo sapiens) (UniProt P78540).
T2 sequence (whole entry): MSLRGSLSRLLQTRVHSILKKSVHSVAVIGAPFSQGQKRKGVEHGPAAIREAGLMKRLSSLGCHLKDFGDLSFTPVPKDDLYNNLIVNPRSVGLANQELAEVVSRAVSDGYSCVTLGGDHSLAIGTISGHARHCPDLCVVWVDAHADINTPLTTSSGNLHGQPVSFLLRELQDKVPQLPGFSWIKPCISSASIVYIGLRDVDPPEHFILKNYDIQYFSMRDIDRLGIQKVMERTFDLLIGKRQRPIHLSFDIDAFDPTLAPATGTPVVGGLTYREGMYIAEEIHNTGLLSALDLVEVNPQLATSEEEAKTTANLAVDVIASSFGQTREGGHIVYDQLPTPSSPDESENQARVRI
Kind of assay: in vitro enzyme assay to detect the production of urea directly proportional to the activity of Arginase II. Further: in the data most compounds retested in dose-response had high values. In kind it is functional. The settings on record: 33.3 µM.

In assay [7] the target is T3, Proteasome subunit beta (Trypanosoma cruzi) (UniProt O96673).
T3 sequence (whole entry): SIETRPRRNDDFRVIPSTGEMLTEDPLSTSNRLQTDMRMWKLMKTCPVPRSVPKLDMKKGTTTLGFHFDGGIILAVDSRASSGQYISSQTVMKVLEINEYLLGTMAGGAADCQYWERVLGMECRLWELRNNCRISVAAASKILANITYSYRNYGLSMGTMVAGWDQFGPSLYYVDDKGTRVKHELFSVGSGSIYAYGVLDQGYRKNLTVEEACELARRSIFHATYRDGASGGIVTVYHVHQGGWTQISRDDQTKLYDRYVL
Kind of assay: Trypanosoma cruzi proteasome chymotrypsin-like activity (TcProtChymo) assay. Further: in the data most compounds retested in dose-response had high values. In kind it is functional. The conditions noted are these: 9.37 µM.

The species named for assay [8] is Homo sapiens. In words: To identify inhibition of the IFN signalling (Jak-Stat) pathway via expression of an eGFP reporter gene under the control of an IFN-stimulated response element (ISRE) containing MxA promoter. In kind it is functional. The conditions noted are these: 30 µM.
Assay [9] concerns the target T4, Tyrosyl-tRNA synthetase, putative (Trypanosoma cruzi (strain CL Brener)) (UniProt Q4DSP6).
T4 sequence (whole entry): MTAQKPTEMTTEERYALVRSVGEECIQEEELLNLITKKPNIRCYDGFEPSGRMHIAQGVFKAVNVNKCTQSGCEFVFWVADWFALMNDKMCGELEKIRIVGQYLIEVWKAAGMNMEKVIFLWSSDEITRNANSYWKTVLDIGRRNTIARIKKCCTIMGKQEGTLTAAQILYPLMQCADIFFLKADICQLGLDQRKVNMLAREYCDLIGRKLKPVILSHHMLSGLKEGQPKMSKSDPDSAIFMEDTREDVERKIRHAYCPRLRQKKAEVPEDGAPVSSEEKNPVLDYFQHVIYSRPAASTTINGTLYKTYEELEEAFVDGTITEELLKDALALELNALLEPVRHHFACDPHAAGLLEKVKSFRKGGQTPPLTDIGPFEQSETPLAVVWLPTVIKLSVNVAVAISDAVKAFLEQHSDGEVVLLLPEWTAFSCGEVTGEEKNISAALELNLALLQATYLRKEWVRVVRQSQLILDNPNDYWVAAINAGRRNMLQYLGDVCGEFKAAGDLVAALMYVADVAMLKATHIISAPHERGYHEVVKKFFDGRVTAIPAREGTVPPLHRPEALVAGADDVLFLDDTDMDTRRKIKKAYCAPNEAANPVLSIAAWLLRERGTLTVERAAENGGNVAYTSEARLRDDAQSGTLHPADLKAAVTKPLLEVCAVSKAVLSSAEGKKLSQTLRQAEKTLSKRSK
Kind of assay: Trypanosoma cruzi tyrosyl tRNA synthetase (TcYRS) _High Tyrosine SOP. Further: in the data most compounds retested in dose-response had high values. The settings on record: 30 µM. In kind it is functional.

In assay [10] the target is T4, Tyrosyl-tRNA synthetase, putative (Trypanosoma cruzi (strain CL Brener)). Kind of assay: Trypanosoma cruzi tyrosyl tRNA synthetase (TcYRS) SOP. In kind it is functional. The settings on record: 30 µM.
Assay [11] concerns the target Chromo domain-containing protein 1 (Saccharomyces cerevisiae (strain ATCC 204508 / S288c) (Baker's yeast)) (UniProt P32657). Kind of assay: ScCHD-1 Enzyme Inhibition Assay. Further: in the data most compounds retested in dose-response had high values. In kind it is functional. The conditions noted are these: 30 µM.

Protein translocase subunit SecA (Escherichia coli (strain K12)), sequence (P10408 whole entry): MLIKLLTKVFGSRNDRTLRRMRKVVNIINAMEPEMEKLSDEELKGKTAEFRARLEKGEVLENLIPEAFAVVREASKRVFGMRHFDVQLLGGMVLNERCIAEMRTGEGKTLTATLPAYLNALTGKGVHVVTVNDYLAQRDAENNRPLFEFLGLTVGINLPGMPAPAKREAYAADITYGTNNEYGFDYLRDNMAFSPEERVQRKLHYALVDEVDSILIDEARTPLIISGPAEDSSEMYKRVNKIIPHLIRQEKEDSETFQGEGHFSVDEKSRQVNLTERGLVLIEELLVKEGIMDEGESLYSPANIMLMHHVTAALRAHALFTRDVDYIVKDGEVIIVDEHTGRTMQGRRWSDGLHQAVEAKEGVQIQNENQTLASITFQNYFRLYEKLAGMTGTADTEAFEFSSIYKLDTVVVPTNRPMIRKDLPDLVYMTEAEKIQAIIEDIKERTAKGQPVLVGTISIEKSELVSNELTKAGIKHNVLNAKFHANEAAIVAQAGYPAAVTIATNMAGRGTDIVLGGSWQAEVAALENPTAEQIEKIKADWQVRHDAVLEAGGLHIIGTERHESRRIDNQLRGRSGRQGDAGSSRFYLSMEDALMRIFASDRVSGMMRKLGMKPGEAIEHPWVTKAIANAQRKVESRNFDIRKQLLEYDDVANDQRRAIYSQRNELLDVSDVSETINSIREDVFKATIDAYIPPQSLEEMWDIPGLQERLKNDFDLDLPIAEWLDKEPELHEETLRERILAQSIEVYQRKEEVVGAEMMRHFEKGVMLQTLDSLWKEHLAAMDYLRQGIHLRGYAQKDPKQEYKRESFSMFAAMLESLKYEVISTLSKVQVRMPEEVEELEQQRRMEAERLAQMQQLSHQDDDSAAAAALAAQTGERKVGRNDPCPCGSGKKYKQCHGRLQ
Sialic acid-binding Ig-like lectin 9 (Homo sapiens), sequence (Q9Y336 whole entry): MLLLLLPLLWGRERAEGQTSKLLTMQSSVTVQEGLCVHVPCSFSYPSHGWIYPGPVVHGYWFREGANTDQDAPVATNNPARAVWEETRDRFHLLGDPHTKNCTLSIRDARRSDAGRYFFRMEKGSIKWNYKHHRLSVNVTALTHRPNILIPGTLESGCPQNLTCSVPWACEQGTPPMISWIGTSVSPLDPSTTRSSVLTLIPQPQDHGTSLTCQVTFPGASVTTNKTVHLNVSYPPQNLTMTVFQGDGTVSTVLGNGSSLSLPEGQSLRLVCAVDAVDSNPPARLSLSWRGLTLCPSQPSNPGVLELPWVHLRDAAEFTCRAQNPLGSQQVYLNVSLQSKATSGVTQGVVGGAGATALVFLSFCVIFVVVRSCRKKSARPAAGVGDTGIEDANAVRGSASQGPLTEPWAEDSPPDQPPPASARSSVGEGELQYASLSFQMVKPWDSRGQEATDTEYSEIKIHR
Chromo domain-containing protein 1 (Saccharomyces cerevisiae (strain ATCC 204508 / S288c) (Baker's yeast)), sequence (P32657 whole entry, the tested form may be a part): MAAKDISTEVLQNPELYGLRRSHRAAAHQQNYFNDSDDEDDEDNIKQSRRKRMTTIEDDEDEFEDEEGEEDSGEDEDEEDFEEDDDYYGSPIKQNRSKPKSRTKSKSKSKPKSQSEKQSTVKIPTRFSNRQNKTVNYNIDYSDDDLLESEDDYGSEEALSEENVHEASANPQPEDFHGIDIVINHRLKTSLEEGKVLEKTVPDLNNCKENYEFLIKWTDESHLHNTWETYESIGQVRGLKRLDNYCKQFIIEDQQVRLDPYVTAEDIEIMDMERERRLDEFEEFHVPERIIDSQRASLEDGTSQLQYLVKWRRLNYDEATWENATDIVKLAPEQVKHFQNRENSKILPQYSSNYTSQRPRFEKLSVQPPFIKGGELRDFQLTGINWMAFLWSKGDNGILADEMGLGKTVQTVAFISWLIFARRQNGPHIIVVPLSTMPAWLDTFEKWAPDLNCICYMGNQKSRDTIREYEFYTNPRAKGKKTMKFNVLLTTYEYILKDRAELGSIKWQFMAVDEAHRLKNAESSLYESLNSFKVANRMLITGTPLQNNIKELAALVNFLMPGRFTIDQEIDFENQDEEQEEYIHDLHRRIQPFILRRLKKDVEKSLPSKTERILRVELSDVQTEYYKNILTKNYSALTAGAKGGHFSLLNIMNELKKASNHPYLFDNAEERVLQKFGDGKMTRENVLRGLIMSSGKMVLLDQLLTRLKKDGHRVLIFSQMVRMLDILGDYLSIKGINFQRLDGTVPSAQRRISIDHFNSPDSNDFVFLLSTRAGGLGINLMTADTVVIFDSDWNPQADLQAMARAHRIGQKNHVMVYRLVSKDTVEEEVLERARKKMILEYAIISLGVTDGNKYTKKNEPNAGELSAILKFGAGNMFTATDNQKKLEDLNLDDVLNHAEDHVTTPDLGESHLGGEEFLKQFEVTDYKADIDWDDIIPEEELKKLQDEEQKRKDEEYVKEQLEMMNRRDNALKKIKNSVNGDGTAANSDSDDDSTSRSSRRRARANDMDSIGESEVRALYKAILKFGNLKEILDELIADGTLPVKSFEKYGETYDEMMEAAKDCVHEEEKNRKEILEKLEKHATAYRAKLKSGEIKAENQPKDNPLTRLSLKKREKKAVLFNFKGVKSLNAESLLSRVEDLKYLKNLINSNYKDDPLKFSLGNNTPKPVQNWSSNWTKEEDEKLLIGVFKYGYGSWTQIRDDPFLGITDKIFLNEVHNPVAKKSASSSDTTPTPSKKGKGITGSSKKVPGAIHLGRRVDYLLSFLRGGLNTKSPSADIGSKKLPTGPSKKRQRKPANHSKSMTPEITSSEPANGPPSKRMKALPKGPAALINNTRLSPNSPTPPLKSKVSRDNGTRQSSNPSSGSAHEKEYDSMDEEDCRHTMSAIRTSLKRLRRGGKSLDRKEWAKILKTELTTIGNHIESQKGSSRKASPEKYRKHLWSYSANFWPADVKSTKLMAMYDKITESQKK

`COc1ccc(C(=O)NS(=O)(=O)c2ccc(C#N)cc2C(F)(F)F)cc1`: the Percent Effect was -1.41% in assay [1]; -10.8% in assay [2]; 20.6% in assay [3]; 0.998% in assay [4]; 0.472% in assay [5]; 6.41% in [6]. Besides, the Percent Effect in [7] is -3.06%; in [8] it was 11.2%; in assay [9] it was -2.46%; in assay [10] it was -1.24%; in assay [11], -2.1%.

Regarding `CCc1csc(C2CCCN(C(=O)c3ccc(OC)nn3)C2)n1` (stereo not given), the Percent Effect in [1] is -6.61%; in [2] it was 7.79%; in assay [3] it was -35.3%; in assay [4], 12.8%; in assay [5], 0.187%; in assay [6] it was -0.356%. Besides, the Percent Effect in assay [7] was 4.73%; in assay [8], 14.5%; in assay [9] it was 7.77%; in assay [10], 14.6%; in [11], -7.71%.

In the case of `CC(O)CN1CCN(C(=O)c2cccn2Cc2ccncc2)CC1` (stereo not given), the Percent Effect was -5.17% in assay [1]; 10.1% in [2]; 0.216% in [3]; 10.1% in assay [4]; 2.74% in assay [5]; 2.66% in assay [6]. For the same molecule, the Percent Effect in assay [7] is -2.38%; in assay [8], 3.13%; in assay [9] it was 0.493%; in assay [10], 13.9%; in [11], -8.49%.

As to `O=C(Cc1ccc2c(c1)OCO2)N1CCN(c2cnccn2)CC1`, the Percent Effect was -1.75% in assay [1]; 15.8% in assay [2]; -3.5% in assay [3]; 4.13% in assay [4]; 6.77% in [5]; 4.21% in assay [6]. Also, the Percent Effect in assay [7] is 8.69%; in assay [8], 2.58%; in [9] it was 5.39%; in assay [10] it was 21.9%; in [11], -11.8%.

With `COc1ccc(NC(=O)NC(C)c2nc[nH]n2)cc1` (stereo not given), the Percent Effect in [1] was -1.78%; in [2], 8.11%; in assay [3], -0.122%; in assay [4], 9.35%; in [5], 3.03%; in [6], 19.6%. Further, the Percent Effect in assay [7] is 17.9%; in assay [8], -13.4%; in [9], 0%; in [10] it was 11.1%; in assay [11], -3.04%.

As to `CC(c1cccnc1)N(C)Cc1csc(-c2ccccn2)n1` (stereo not given), the Percent Effect was -7.3% in [1]; 5.48% in assay [2]; -12.1% in [3]; 19.7% in assay [4]; 6.66% in assay [5]; 3.64% in assay [6]. Also, the Percent Effect in [7] is 5.86%; in assay [8], 8.26%; in assay [9] it was 5.38%; in [10], 15%; in [11], 92.8%.

Take `Cc1ccccc1CN1CCC(NCC2CNc3ccnn3C2)CC1` (stereo not given): the Percent Effect in assay [1] is -0.777%; in assay [2], 0%; in assay [3], -17.1%; in [4], -4.24%; in [5] it was 1.27%; in assay [6], 1.24%. Moreover, the Percent Effect is 11.4% in [7]; -3.35% in assay [8]; 6.45% in assay [9]; 13.6% in assay [10]; -5.59% in assay [11].

On to `COc1ccc(CN2CC[C@H](NC(C)=O)[C@@H](O)CC2)c(OC)c1`, for which the Percent Effect in assay [1] is -4.21%; in assay [2], 4.05%; in assay [3], 9.24%; in [4], 3.43%; in assay [5], 2.77%; in assay [6] it was -2.55%. Further, the Percent Effect was 13.6% in [7]; 13% in assay [8]; -1.07% in assay [9]; 1.3% in assay [10]; -12.5% in [11].

Turning to `Cn1cc(N2CC3(CCN(S(=O)(=O)C4CC4)C3)CC2=O)cn1` (stereo not given), the Percent Effect in assay [1] was -2.73%; in assay [2], 18.7%; in [3] it was -7.51%; in assay [4], -0.00481%; in [5], 3.09%; in [6] it was -11.3%. For the same molecule, the Percent Effect was 10.6% in [7]; -1.37% in assay [8]; 7.29% in [9]; 27.5% in [10]; -13.5% in assay [11].

Consider `Cc1ccc(C(=O)NCCCN2CCOCC2)c(Cl)c1`, for which the Percent Effect in assay [1] was -2.82%; in assay [2] it was 2.6%; in [3] it was 2.57%; in [4] it was 5.34%; in [5], 6.79%; in [6] it was -2.76%. The Percent Effect in assay [7] amounted to 4.33%; in [8] it was 18.2%; in [9] it was 3.23%; in [10] it was 11.1%; in assay [11], 108%.
